From PubChem BioAssay (Tox21)
Inconclusive results are not listed. Calls of active or inactive are those of the source. Unless noted, calls follow the shape of the dose curve; as a rule, active = well fitted curve in the direction sought with a large enough effect in the repeat runs; inconclusive = weak or mixed curves; inactive = no such curve, though single readings can be large; an effect the other way counts as inactive or inconclusive.

Legend:
[1] = qHTS assay for small molecules that induce genotoxicity in human embryonic kidney cells expressing luciferase-tagged ATAD5 (AID 651632); also: nearly all actives have a fitted effect of over 15% in size
Method in brief: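 Luminescence read-out: after 16 hr compound exposure at 37C, ATAD5-luciferase HEK293T cells received Amplite, 30 min RT, then CCD imaging. A rise in signal marks genotoxic stress.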

[2] = qHTS assay for small molecules that induce genotoxicity in human embryonic kidney cells expressing luciferase-tagged ATAD5 - cell viability (AID 651634; calls by dose curve; also: nearly all actives have a fitted effect of over 25% in size; also: potency is read from the fitted curve at half-maximal effect)
Method in brief: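 HEK293T ATAD5-luc cells, 2,000/well; compound 15.5 hr, 37C/5% CO2; CellTiter-Fluor 30 min, 37C; fluorescence read.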

[3] = qHTS assay for small molecule disruptors of the mitochondrial membrane potential - cell viability (AID 720634; calls by dose curve;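 also: human HepG2 liver cancer cells; series mostly up to about 83 µM; nearly all actives have a fitted effect of over 20% in size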)
Method in brief: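 Luminescence from CellTiter-Glo (ATP content) gave viability in HepG2 cells, read in the same wells as the MMP dye assay after 1 hr compound exposure at 37 C.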

[4] = qHTS assay to test for compound auto fluorescence at 590 nm (red) in HepG2 cells (AID 720674)
Method in brief: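 Seeding: 2,000 HepG2 cells/well, MEM/10% FBS, overnight 37 C. Dosing: compound vs DMSO. Incubation: 1 hr, 37 C, 5% CO2. Read: fluorescence 540 ex/590 em, Rose Bengal sodium as red reference.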

[5] = qHTS assay to test for compound auto fluorescence at 535 nm (green) in HepG2 cells (AID 720675)
[6] = qHTS assay to test for compound auto fluorescence at 460 nm (blue) in HEK293 cells (AID 720678)
Method in brief: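 HEK293 cells (2,000 per well, medium with 10% dialyzed FBS) attached for 4-5 hr at 37C, then received compound and stood overnight at 37C, 5% CO2. Blue fluorescence was read at Ex/Em 405/460 nm and expressed relative to triamterene.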

[7] = qHTS assay to test for compound auto fluorescence at 590 nm (red) in HEK293 cells (AID 720679)
Method in brief: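 HEK293 cells (2,000/well, medium with 10% dialyzed FBS) attached for 4-5 hr at 37C, received 23 nL compound and were incubated overnight at 37C, 5% CO2. Red fluorescence was then read at 540/590nm Ex/Em, referenced to Rose Bengal sodium.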

[8] = qHTS assay to test for compound auto fluorescence at 535 nm (green) in HEK293 cells (AID 720680)
[9] = qHTS assay to test for compound auto fluorescence at 460 nm (blue) in HEK293 cell free culture (AID 720681)
Method in brief: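 Compounds were added to cell-free DMEM with 10% FBS and fluorescence read directly. The blue channel used 405 nm excitation and 460 nm emission, with triamterene as the reference fluorophore.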

[10] = qHTS assay to test for compound auto fluorescence at 535 nm (green) in HEK293 cell free culture (AID 720682)
Method in brief: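 Fluorescein serves as the green reference fluorophore; each compound's intrinsic emission at 535 nm (excitation 485 nm) is reported as an equivalent amount of that dye, measured in serum-containing DMEM without cells.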

[11] = qHTS assay to test for compound auto fluorescence at 590 nm (red) in HEK293 cell free culture (AID 720683)
Method in brief: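 Cell-free wells of DMEM with 10% FBS received compound, and intrinsic fluorescence was read at excitation/emission 540/590 nm. Values expressed as equivalence to Rose Bengal sodium.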

[12] = qHTS assay to test for compound auto fluorescence at 590 nm (red) in HepG2 cell free culture (AID 720684)
Method in brief: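 Auto fluorescence equivalency versus Rose Bengal sodium, red channel Ex/Em 540/590 nm; compounds in cell-free MEM/10% FBS; DMSO vehicle control.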

[13] = qHTS assay to test for compound auto fluorescence at 460 nm (blue) in HepG2 cell free culture (AID 720685)
Method in brief: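 Cell-free plates of MEM plus 10% FBS received 23 nL compound or DMSO vehicle; blue-channel (405/460 nm) intensity scored against triamterene as reference fluorophore.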

[14] = qHTS assay to test for compound auto fluorescence at 535 nm (green) in HepG2 cell free culture (AID 720686)
[15] = qHTS assay to test for compound auto fluorescence at 460 nm (blue) in HepG2 cells (AID 720687)
Method in brief: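 HepG2 cells in MEM with 10% FBS, attached overnight at 37 C, were exposed to compound or DMSO for 1 hr at 37 C, 5% CO2. Blue fluorescence was read at 405/460 nm, with triamterene as reference fluorophore.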

[16] = molecular target: Glucocorticoid receptor (Homo sapiens) (UniProt P04150); experiment: qHTS assay to identify small molecule agonists of the glucocorticoid receptor (GR) signaling pathway (AID 720691; active = well fitted activation curve with a large enough effect in the signal ratio in the repeat runs, not every such curve was filed as active; the % refers to the signal ratio)
Method in brief: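 HeLa GR-bla reporter line; cells pre-incubated 4 h, compound in DMSO 18 h at 37 C; LiveBLAzer B/G FRET substrate 2 h RT; fluorescence intensity read-out.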

[17] = molecular target: Glucocorticoid receptor (Homo sapiens) (UniProt P04150); experiment: qHTS assay to identify small molecule antagonists of the glucocorticoid receptor (GR) signaling pathway (AID 720692; active = well fitted inhibition curve with a large enough effect in the signal ratio in the repeat runs, not every such curve was filed as active; the % refers to the signal ratio; also: potency is read from the fitted curve at half-maximal effect)
Method in brief: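 Read-out: beta-lactamase FRET substrate fluorescence, 2 h at room temperature, in HeLa cells stably carrying a GRE-driven bla reporter. Compounds were co-incubated with 5 nM dexamethasone agonist (final) for 18 h at 37 C.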

[18] = qHTS assay for small molecule agonists of the p53 signaling pathway - cell viability (AID 651633; calls by dose curve;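 also: p53RE-bla HCT reporter cells with a stable beta-lactamase p53 reporter; series mostly up to about 83 µM; nearly all actives have a fitted effect of over 30% in size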)
Method in brief: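 p53RE-bla cells were treated with compound for 16 hours at 37 C. Cytotoxicity was then measured as CellTiter-Glo luminescence after 30 min at room temperature.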

[19] = qHTS assay for small molecule disruptors of the mitochondrial membrane potential (AID 720635)
Method in brief: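 HepG2 cells exposed to compound 1 hr at 37C, then Mito-MPS dye 30 min. Ratio read of aggregate (540/590 nm) versus monomer (490/535 nm) fluorescence.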
% is scaled to controls: 0 for no effect and ±100 for the full control effect.

Chain of Glucocorticoid receptor (Homo sapiens) (P04150 whole entry, looked up): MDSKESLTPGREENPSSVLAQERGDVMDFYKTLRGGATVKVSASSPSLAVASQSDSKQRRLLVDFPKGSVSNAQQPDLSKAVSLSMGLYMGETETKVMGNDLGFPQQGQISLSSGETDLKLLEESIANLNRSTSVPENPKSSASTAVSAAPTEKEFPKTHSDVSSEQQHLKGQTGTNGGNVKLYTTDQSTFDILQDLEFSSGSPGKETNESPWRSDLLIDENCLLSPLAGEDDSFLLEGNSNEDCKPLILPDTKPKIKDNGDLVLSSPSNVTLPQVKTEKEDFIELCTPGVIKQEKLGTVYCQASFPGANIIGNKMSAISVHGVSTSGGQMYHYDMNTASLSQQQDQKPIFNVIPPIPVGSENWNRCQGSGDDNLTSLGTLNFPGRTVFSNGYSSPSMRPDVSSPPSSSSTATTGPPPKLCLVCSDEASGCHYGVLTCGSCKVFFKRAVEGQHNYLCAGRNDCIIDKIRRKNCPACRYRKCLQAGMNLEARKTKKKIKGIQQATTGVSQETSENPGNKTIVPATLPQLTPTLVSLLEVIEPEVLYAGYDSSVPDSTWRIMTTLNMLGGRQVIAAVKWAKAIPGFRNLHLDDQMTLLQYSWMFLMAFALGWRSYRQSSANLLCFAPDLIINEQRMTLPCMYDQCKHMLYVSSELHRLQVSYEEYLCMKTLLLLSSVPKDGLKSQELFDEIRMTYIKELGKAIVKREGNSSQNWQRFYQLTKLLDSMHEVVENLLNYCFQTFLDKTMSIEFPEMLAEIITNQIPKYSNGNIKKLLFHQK

CCC(Cl)CC(Cl)C(Cl)C(Cl)C(Cl)C(C)Cl (centres undefined)
inactive: activation [1] 8.79% [at 17.9 µM] | activity, negative = cytotoxicity [2] 13% [at 17.9 µM] | activity change, negative = cytotoxicity [3] -14.9% [at 17.9 µM] | fluorescence, relative to Rose Bengal [4] 0.266% [at 13.4 µM] | fluorescence, % of fluorescein control [5] -0.0606% [at 13.4 µM] | fluorescence, % of triamterene [6] 0.1% [at 13.4 µM] | fluorescence, % of fluorescent control [7] -0.173% [at 13.4 µM] | fluorescence, % of fluorescein [8] 0.0197% [at 13.4 µM] | fluorescence, % of fluorescent control [9] 0.102% [at 13.4 µM] | activity change [10] -0.0067% [at 13.4 µM] | fluorescence, % of fluorescent control [11] -0.0269% [at 13.4 µM] | fluorescence, % of Rose Bengal [12] 0.0345% [at 13.4 µM] | fluorescence, % of fluorescent control [13] 0.066% [at 13.4 µM] | fluorescence, % of fluorescein control [14] -0.002% [at 13.4 µM] | fluorescence, % of fluorescent control [15] 0.0691% [at 13.4 µM] | activation [16] -0.909% [at 15 µM] | Potency [17]

CC(C)c1ccc(C(=O)N=C(N)N)cc1S(C)(=O)=O
inactive: Potency [18] | Potency [2] | outcome [3] | Potency [19] | outcome [4] | outcome [5] | Potency [6] | outcome [7] | outcome [8] | Potency [9] | outcome [10] | outcome [11] | outcome [12] | Potency [13] | outcome [14] | Potency [15] | Potency [16] | Potency [17]

O[C@@H](CNC[C@H](O)[C@H]1CCc2cc(F)ccc2O1)[C@@H]1CCc2cc(F)ccc2O1
inactive: Potency [1] | Potency [2] | outcome [3] | outcome [4] | outcome [5] | Potency [6] | outcome [7] | outcome [8] | Potency [9] | outcome [10] | outcome [11] | outcome [12] | Potency [13] | outcome [14]
active: Potency [17] 23.9 µM

O=C(O)/C=C/c1ccc(O)c(O)c1
inactive: Potency [1] | Potency [18] | Potency [2] | outcome [3] | outcome [4] | outcome [5] | Potency [6] | outcome [7] | outcome [8] | outcome [10] | outcome [11] | outcome [12] | Potency [13] | outcome [14] | Potency [15] | Potency [16] | Potency [17]

C=CCOC(=O)COCCC(C)C
inactive: Potency [1] | Potency [2] | outcome [3] | outcome [4] | outcome [5] | Potency [6] | outcome [7] | outcome [8] | Potency [9] | outcome [10] | outcome [11] | outcome [12] | outcome [14] | Potency [15] | Potency [16]

CCCCCCCCCCCCCCCC(=O)OCC
inactive: Potency [18] | Potency [2] | outcome [3] | outcome [4] | outcome [5] | Potency [6] | outcome [7] | outcome [8] | Potency [9] | outcome [10] | outcome [11] | outcome [12] | Potency [13] | outcome [14] | Potency [16] | Potency [17]

CCN(Cc1cccc(S(=O)(=O)O)c1)c1ccc(C(=C2C=CC(=[N+](CC)Cc3cccc(S(=O)(=O)O)c3)C=C2)c2ccc(O)cc2S(=O)(=O)[O-])cc1
inactive: Potency [1] | outcome [4] | outcome [5] | Potency [6] | outcome [7] | outcome [8] | Potency [9] | outcome [10] | outcome [11] | outcome [12] | Potency [13] | outcome [14] | Potency [15] | Potency [16] | Potency [17]
active: Potency [2] 33.1 µM
